Results reported in PubChem BioAssay (EPA / NIEHS).
Calls of active or inactive are those of the source. The calls were made as follows: active = hit-call score of the fitted dose curve at least 0.9, where 1 is the maximum; inactive = score below 0.9.

Key:
[1] = ATG_GRE_CIS: Attagene CIS-FACTORIAL HepG2 Assay for human Glucocorticoid Response Elements (GRE) (AID 2282947); conditions: HepG2 GRE cis-reporter, Attagene multiplex mRNA; actives raise or lower the signal
In short: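 HepG2 cells transiently transfected with multiple cis-promoter reporter units measure endogenous TF activity; 24 h compound exposure. Reporter mRNA quantified by RT-PCR, FAM labelling, HpaI digestion and capillary electrophoresis; bidirectional fit vs DMSO baseline.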

[2] = ATG_ISRE_CIS: Attagene CIS-FACTORIAL HepG2 Assay for human Interferon Regulatory Factor 1 (IRF1) binding to an Interferon-Stimulated Response Element (ISRE) (AID 2282948); conditions: HepG2 ISRE cis-reporter (Attagene), mRNA transcription readout; actives raise or lower the signal
In short: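 Transiently transfected HepG2 cells carrying cis-element reporter units, dosed 24 hours. Reporter mRNA quantified by RT-PCR, fluorescent primer extension, HpaI digestion and capillary electrophoresis. Bidirectional fitting relative to DMSO.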

[3] = ATG_M_32_CIS: Attagene CIS-FACTORIAL HepG2 Assay for M32 Transcription Factor (Internal Marker) (AID 2282949); conditions: HepG2 Attagene cis-factorial M32 reporter, mRNA; actives raise or lower the signal;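 also: background control marker of the multiplexed CIS panel rather than a real target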
In short: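 Internal background marker read-out: RT-PCR/capillary electrophoresis fluorescence of reporter transcripts from transiently transfected HepG2 cells after 24 h chemical exposure. Activity fitted bidirectionally relative to DMSO negative control.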

[4] = ATG_M_06_CIS: Attagene CIS-FACTORIAL HepG2 Assay for M06 Transcription Factor (Internal Marker) (AID 2282950); conditions: HepG2 Attagene CIS-FACTORIAL M06 internal marker reporter; actives raise or lower the signal
In short: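 Steps: transfect HepG2 with multiplexed cis-element reporter constructs; dose chemical 24 h; extract RNA with DNase treatment; reverse-transcribe, PCR-amplify, 6-FAM label, HpaI digest; separate fragments by capillary electrophoresis. Activity fitted both directions versus DMSO.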

[5] = biological target: Hepatocyte nuclear factor 6 (Homo sapiens) (UniProt Q9UBC0); assay: ATG_HNF6_CIS: Attagene CIS-FACTORIAL HepG2 Assay for human Hepatocyte Nuclear Factor 6 (HNF6) (AID 2282952); conditions: HepG2 Attagene cis-factorial HNF6 reporter transcription; actives raise or lower the signal
Sequence of Hepatocyte nuclear factor 6 (Homo sapiens) (Q9UBC0 whole entry, looked up): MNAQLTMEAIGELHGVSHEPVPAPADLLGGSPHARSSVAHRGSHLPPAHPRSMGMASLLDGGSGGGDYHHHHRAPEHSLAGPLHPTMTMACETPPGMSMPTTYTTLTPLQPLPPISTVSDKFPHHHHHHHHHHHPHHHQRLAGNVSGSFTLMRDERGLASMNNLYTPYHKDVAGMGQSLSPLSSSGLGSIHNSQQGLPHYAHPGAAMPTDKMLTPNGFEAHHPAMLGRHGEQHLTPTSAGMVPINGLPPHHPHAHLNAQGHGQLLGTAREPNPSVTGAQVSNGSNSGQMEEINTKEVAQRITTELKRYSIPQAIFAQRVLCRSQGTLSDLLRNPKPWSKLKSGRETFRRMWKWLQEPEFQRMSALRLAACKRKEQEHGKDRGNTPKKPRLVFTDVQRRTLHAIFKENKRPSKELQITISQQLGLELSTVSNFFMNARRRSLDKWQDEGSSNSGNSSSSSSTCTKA
In short: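 Multiplexed mRNA reporter assay in transfected HepG2; 24 h dosing; RT-PCR plus capillary electrophoresis fluorescence; DMSO-referenced bidirectional curve fitting.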

[6] = biological target: Heat shock factor protein 1 (Homo sapiens) (UniProt Q00613); assay: ATG_HSE_CIS: Attagene CIS-FACTORIAL HepG2 Assay for human Heat Shock Transcription Factor 1 (HSE) (AID 2282953); conditions: HepG2 HSE cis-reporter, Attagene RNA transcription; actives raise or lower the signal
Sequence of Heat shock factor protein 1 (Homo sapiens) (Q00613 whole entry, looked up, the tested form may be a part): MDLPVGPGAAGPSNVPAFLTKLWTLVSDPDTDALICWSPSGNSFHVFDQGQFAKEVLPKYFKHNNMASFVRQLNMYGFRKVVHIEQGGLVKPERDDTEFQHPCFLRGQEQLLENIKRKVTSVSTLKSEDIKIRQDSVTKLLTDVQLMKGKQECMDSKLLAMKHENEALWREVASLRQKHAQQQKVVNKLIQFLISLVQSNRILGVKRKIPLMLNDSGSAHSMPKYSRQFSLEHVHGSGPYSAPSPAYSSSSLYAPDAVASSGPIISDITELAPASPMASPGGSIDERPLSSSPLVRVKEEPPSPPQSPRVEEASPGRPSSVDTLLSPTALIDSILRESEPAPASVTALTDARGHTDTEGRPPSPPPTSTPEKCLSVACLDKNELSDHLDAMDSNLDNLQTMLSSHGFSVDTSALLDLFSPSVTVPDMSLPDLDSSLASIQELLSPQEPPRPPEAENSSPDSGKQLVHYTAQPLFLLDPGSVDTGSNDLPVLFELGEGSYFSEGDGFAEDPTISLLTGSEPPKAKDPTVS
In short: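 Cells were transfected with cis-element-driven reporter constructs, dosed for 24 h, then total RNA was reverse-transcribed and reporter cDNA amplified, FAM-labelled and digested with HpaI. Fragments were resolved by capillary electrophoresis; gain or loss was fitted against DMSO.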

[7] = ATG_MRE_CIS: Attagene CIS-FACTORIAL HepG2 Assay for human Metal Responsive Element (MRE) (AID 2282954); conditions: HepG2 MRE cis-reporter transcription, Attagene multiplex; actives raise or lower the signal
In short: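 HepG2 cells transiently transfected with multiple cis-element reporter units measure endogenous MTF1-driven transcription. After 24 h compound exposure, reporter mRNA is quantified by RT-PCR with 6-FAM labelling, HpaI digestion and capillary electrophoresis; bidirectional fits versus DMSO.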

[8] = ATG_PBREM_CIS: Attagene CIS-FACTORIAL HepG2 Assay for human Phenobarbital-responsive Enhancer Module (PBREM) (AID 2282955); conditions: HepG2 PBREM cis-reporter, Attagene multiplexed transcription; actives raise or lower the signal
In short: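 Fluorescence of labelled reporter cDNA fragments, resolved by capillary electrophoresis, gives mRNA induction in transfected HepG2 cells treated for 24 h; DMSO serves as negative control and baseline.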

[9] = biological target: Hypoxia-inducible factor 1-alpha (Homo sapiens) (UniProt Q16665); assay: ATG_HIF1a_CIS: Attagene CIS-FACTORIAL HepG2 Assay for human Hypoxia Inducible Factor 1 (HIF1A) (AID 2282951); conditions: HepG2 Attagene cis-factorial HIF1a reporter transcription; actives raise or lower the signal
Sequence of Hypoxia-inducible factor 1-alpha (Homo sapiens) (Q16665 whole entry, looked up): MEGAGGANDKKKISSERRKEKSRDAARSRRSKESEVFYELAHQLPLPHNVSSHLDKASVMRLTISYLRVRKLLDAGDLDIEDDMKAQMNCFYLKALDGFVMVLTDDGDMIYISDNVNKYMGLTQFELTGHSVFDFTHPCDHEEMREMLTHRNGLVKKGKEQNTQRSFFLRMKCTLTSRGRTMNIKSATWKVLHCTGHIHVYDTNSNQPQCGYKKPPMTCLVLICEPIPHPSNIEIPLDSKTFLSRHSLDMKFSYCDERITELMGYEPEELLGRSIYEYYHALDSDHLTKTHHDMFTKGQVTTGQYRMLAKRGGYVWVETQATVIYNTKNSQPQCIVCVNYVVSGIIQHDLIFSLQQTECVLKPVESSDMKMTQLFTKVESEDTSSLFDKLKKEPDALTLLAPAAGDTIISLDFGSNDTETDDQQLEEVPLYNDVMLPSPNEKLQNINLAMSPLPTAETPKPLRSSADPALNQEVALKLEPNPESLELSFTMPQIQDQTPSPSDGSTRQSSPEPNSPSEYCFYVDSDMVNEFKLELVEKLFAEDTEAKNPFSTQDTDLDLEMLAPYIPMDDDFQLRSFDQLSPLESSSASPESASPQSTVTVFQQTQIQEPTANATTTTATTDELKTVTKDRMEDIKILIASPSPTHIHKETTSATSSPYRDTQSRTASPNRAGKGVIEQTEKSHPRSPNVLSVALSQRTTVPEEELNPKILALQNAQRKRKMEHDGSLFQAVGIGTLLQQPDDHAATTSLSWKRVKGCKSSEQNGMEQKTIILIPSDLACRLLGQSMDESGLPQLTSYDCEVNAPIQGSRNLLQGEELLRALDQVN
In short: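 Measures endogenous transcription-factor activity through cis-regulated reporter mRNA in HepG2. Cells dosed 24 h; transcripts quantified by RT-PCR with 6-FAM-labelled products separated by capillary electrophoresis; DMSO serves as negative control.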

Measured: AC50

O=c1c2ccccc2nnn1CCl
inactive: [1] | [2] | [3] | [4] | [5] | [6] | [7] | [8]

CC(C)c1ccc(C=O)cc1
inactive: [1] | [2] | [3] | [5] | [6] | [7] | [8]

N=c1ccn2c(n1)O[C@H]1[C@H](O)[C@@H](CO)O[C@H]12
inactive: [1] | [2] | [3] | [9] | [5] | [6] | [7]

CNC(=S)N(C)C
inactive: [1] | [2] | [3] | [9] | [5] | [6] | [8]

CCC(=O)Oc1ccc(/C(CC)=C(\CC)c2ccc(OC(=O)CC)cc2)cc1
active: [2] 16.9 µM | [6] 29.1 µM | [7] 30.6 µM
inactive: [1] | [3] | [5]

C=C(C)[C@@H]1CCC2=CCC[C@@H](C)[C@]2(C)C1
active: [7] 155 µM
inactive: [1] | [2] | [3] | [4] | [5] | [6] | [8]

O=C(c1ccccc1)c1ccc(O)c(O)c1O
active: [9] 61.2 µM
inactive: [1] | [3] | [4] | [5] | [6] | [7]

Nc1ccc2cc3ccccc3cc2c1
inactive: [1] | [3] | [4] | [9] | [5] | [6] | [7] | [8]

CC(C)c1ccc(C#N)cc1
inactive: [1] | [2] | [3] | [9] | [5] | [6] | [7] | [8]

O=C1c2ccccc2C(=O)C1c1nc2ccccc2c(Br)c1O
active: [9] 4.92 µM
inactive: [1] | [3] | [4] | [5] | [6] | [7]

CCc1ccc2c(c1)C(=O)c1ccccc1C2=O
inactive: [1] | [3] | [4] | [9] | [5] | [6] | [7] | [8]

C=CC(C)(C)C
inactive: [1] | [2] | [3] | [4] | [5] | [6] | [7] | [8]

NC(=O)OCC(COC(N)=O)c1ccccc1
inactive: [1] | [2] | [3] | [4] | [5] | [6] | [7] | [8]

CC(C)(Oc1ccc(C2CC2(Cl)Cl)cc1)C(=O)O (configuration not stated)
inactive: [1] | [2] | [3] | [4] | [5] | [6] | [7] | [8]

C[C@]12CCC(=O)C=C1CC[C@@H]1[C@@H]2C(=O)C[C@@]2(C)[C@H]1CC[C@]2(O)C(=O)CO
inactive: [1] | [2] | [3] | [4] | [5] | [6] | [7] | [8]

CC=CC(=O)N(CC)c1ccccc1C
inactive: [1] | [2] | [3] | [4] | [5] | [6] | [8]

CCCCCC(C)O (configuration not stated)
inactive: [1] | [3] | [4] | [9] | [5] | [6] | [7] | [8]

[Cl][Nd]([Cl])[Cl]
inactive: [1] | [3] | [4] | [9] | [5] | [7] | [8]

C=CC(C)(CCC=C(C)C)OC(=O)C(C)C (configuration not stated)
inactive: [1] | [3] | [4] | [9] | [5] | [6] | [7]

COc1cc(NC(=O)CC(C)=O)c(OC)cc1Cl
inactive: [1] | [2] | [3] | [9] | [5] | [6] | [7] | [8]

CCCCCCCCCCOC(C)=O
inactive: [1] | [2] | [3] | [4] | [5] | [6] | [8]

O=c1cc(-c2ccccc2)oc2ccccc12
inactive: [1] | [3] | [9] | [5]
active: [2] 127 µM | [6] 178 µM | [7] 124 µM | [8] 99.5 µM

CCCCC(CC)COC(=O)c1ccccc1 (configuration not stated)
inactive: [1] | [2] | [3] | [4] | [5] | [6] | [7] | [8]

CCOCC(=O)O
inactive: [1] | [2] | [3] | [4] | [5] | [6] | [8]

CCOC(=O)c1ccc(N(C)C)cc1
inactive: [1] | [2] | [3] | [4] | [5] | [8]

CC(=O)NS(=O)(=O)c1ccc(N)cc1
inactive: [1] | [2] | [3] | [4] | [5] | [6] | [7] | [8]

C=C(C)C(=O)OCCOc1ccccc1
inactive: [1] | [2] | [3] | [4] | [5] | [6] | [7] | [8]

Cn1c([N+](=O)[O-])cnc1COC(N)=O
inactive: [1] | [2] | [3] | [4] | [5] | [6] | [8]

Cc1ccc(C(C)c2ccc(C)c(C)c2)cc1C
active: [1] 24.8 µM | [9] 26.1 µM | [6] 100 µM | [7] 181 µM
inactive: [2] | [3] | [5] | [8]

CCN(CC)c1ccc(C(=O)c2ccccc2C(=O)O)c(O)c1
active: [8] 1.89 µM
inactive: [1] | [3] | [4] | [9] | [5] | [6] | [7]

CN1C(=O)N(C)C(O)C1O (configuration not stated)
inactive: [1] | [2] | [3] | [9] | [5] | [7] | [8]
